# Compounds with a hit are over-represented: about 3.1% of the library has one in this group of screens.
# HSF-1 act: increases HSF-1 driven luciferase reporter signal; NIH3T3-HGL HSF-1 luciferase reporter, MG132, 8 h; 100% = twice DMSO control signal; activation, % at 9 µM; hit rate 1.7% among 300,000;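 active means mean replicate activation of at least 50% with a set share of replicates each reaching 50%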;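 further: 0% = median of the neutral control wells and 100% = twice that signal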
# HSP90 refold inh: blocks HSP90-mediated luciferase refolding in reticulocyte lysate; Rabbit reticulocyte lysate, luciferase refolding luminescence, 3 h; inhibition, % at 5.6 µM; hit rate 0.91% among 290,000;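 active means inhibition above the screen-wide mean plus 3 SD, computed separately per campaign, cut at about 16% in these data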;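 further: 0% = DMSO wells and 100% = 60 µM geldanamycin wells; inhibitors lower the luminescence because luciferase stays unfolded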
# HSF1 inh: HSF1 inhibition. AID 2098. activity change, negative = inhibition, % at 7.5 µM (by protocol). hit rate 0.77% among 300,000. NIH3T3-HGL HSE-luciferase, MG132-induced, luminescence 8 h; stronger effect = lower value;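 active means more than half of replicate wells show activity change below -50%, luminescence cut by over half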;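 further: luciferase reports HSF-1 transcriptional activity via heat shock element; 0% = median of DMSO wells and -100% = zero luminescence signal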
# HIF activator: HIF pathway transcriptional activation. hit rate 0.32% among 300,000. activation, % at 7.5 µM (by protocol). U2OS HRE-luciferase reporter, luminescence; normalized: DMSO 0%, desferrioxamine 100%;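 active means mean activation of at least 10% of the iron chelator positive control signal, with at least half of replicates also reaching 10%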
# ARNT-TACC3 inh: disrupts binding between human ARNT and TACC3; Q9Y6A5; AlphaScreen His-ARNT PAS-B/GST-TACC3 binding, luminescence; TACC3 fragment carries E629A point mutation; inhibition, % at 9.99 µM; hit rate 0.66% among 390,000;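 active means mean inhibition of replicates at least 50% and at least half of replicates each reaching 50%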;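 further: 0% = complete ARNT plus TACC3 wells and 100% = ARNT alone without TACC3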
# The depositor's hits bear a star; nt = not tested or not shown.
SMILES,HSF-1 act,HSP90 refold inh,HSF1 inh,HIF activator,ARNT-TACC3 inh
Nc1nnc(CSCc2ccccc2Cl)s1,56.2*,-2.0,15.6,0.3,2.2
CN(C)c1nc(NC(C)(C)C)nc(SCC(=O)Nc2ccccc2)n1,66.4*,-2.4,21.8,-0.2,1.0
Cn1ccnc1SCC(=O)c1ccc2ccccc2c1,212.6*,-0.9,207.2,0.7,4.0
CC1C=Cc2ccccc2N1C(=O)c1ccccc1 (stereo not drawn),-70.3,2.3,-63.1*,-0.4,21.2
OC(COCC1CC=CCC1)Cn1cnc2ccccc21 (stereo not drawn),-2.5,-0.1,-0.7,-0.4,-6.8
Cc1[nH]c2ccccc2c1CN1CCN(c2ccccn2)CC1,81.2*,3.5,52.4,0.4,5.7
COc1cccc(-c2nc(CS(=O)(=O)CC(=O)Nc3cc(C)ccc3C)c(C)o2)c1,6.5,0.2,2.1,-0.1,-5.3
COc1ccc(NC(=O)Nc2ccc3c(c2)C(=O)N([C@H](C)CO)C[C@@H](C)[C@@H](CN(C)S(=O)(=O)c2ccc(Cl)cc2)OCCCC[C@H](C)O3)cc1,nt,nt,nt,nt,-4.4
C/C(=N/NC(=O)c1cnccn1)c1ccncc1,33.1,2.0,8.6,0.2,4.0
CCC(=O)N(C)C[C@H]1Oc2ncc(-c3ccc(C)cc3)cc2C(=O)N([C@H](C)CO)C[C@@H]1C,nt,nt,nt,nt,-34.0
CCC1CSC(Nc2ccc(C(=O)/C=C/c3cccc(C)c3)cc2)=N1 (stereo not drawn),74.7*,0.2,53.1,0.8,nt
C/C(=N/OCc1ccc(Br)cc1)c1ccccn1,84.0*,-1.6,22.4,1.7,nt
CC(C)CC#Cc1ccc2c(c1)O[C@@H](CN(C)C(=O)CN(C)C)[C@@H](C)CN([C@@H](C)CO)S2(=O)=O,nt,nt,nt,nt,6.8
O=[N+]([O-])/C=C\c1ccc(N2CCOCC2)cc1,28.3,nt,9.3,0.4,-5.6
COc1cccc(/C=N/NC(=O)C(=O)NCc2ccco2)c1O,-6.0,-1.8,-2.8,0.6,59.6*
O=C(CCl)N=c1sccn1Cc1ccc(Cl)cc1Cl,-97.5,0.1,-97.5*,0.2,-11.0
Cc1ccccc1-n1nc(CSc2nc3ccccc3[nH]2)c(-c2ccccc2)c1N,60.1*,2.9,23.1,0.1,0.5
CC(=O)N1[C@@H]2c3ccc(-c4cccc(F)c4)c(=O)n3C[C@@H]2[C@@H](CO)[C@@H]1C(=O)NCCCN(C)C,nt,nt,nt,nt,6.0
CCOC(=O)c1ccc(N2C(=O)CC(N3CCC(Nc4ccc(F)cc4)CC3)C2=O)cc1 (stereo not drawn),57.9*,6.8,22.7,-0.1,2.0
Cc1ccccc1Oc1nc2ccccn2c(=O)c1/C=C(\C#N)C(=O)Nc1c(C)n(C)n(-c2ccccc2)c1=O,4.8,-0.8,5.6,-0.4,1.0
O=C(Nc1ccccc1)N1C[C@H]2[C@@H](c3ccccc31)[C@H](CO)N2Cc1ccccc1Cl,nt,nt,nt,nt,0.9
CCCCCCOc1ccc(C(=O)O)cc1,nt,-4.1,nt,nt,-1.2
Cn1cccc1C(=O)NC(=O)COC(=O)c1cc(S(=O)(=O)N2CCCCC2)ccc1Cl,19.2,-5.7,5.2,46.0*,nt
CC1=NNC(=O)C1CCC(=O)N/N=C/C(Br)=C/c1ccccc1 (stereo not drawn),88.0*,-3.0,66.5,4.0,-2.0
CC(C)c1cn(CC[C@H]2CC[C@H](NC(=O)C3CCC3)[C@@H](CO)O2)nn1,nt,nt,nt,nt,2.1
SMILES,HSF-1 act,HSP90 refold inh,HSF1 inh,HIF activator,ARNT-TACC3 inh
CCOC(=O)c1cc2c(ccn2C)n1CC(=O)N1CCN(c2ccccc2)CC1,38.1,1.4,4.6,288.1*,-48.3
C[C@H]1CN([C@@H](C)CO)C(=O)c2cc(C#CC3CCCCC3)cnc2O[C@H]1CN(C)C(=O)Nc1ccccc1,nt,nt,nt,nt,4.7
CS(=O)(=O)c1nc(-c2ccccc2)cc(-c2ccccc2)c1C#N,166.7*,-3.8,159.4,-0.8,-0.8
Cc1ccc(NC(=O)CCl)cc1S(=O)(=O)N1CCCCCC1,-7.6,1.7,-1.8,-2.1,-0.7
O=[N+]([O-])c1cc2c(cc1/C=N/n1c(-c3ccccn3)n[nH]c1=S)OCO2,0.5,3.3,1.5,-0.8,70.9*
O=C(/C=C\c1ccccc1[N+](=O)[O-])Nc1ccccc1,30.5,-1.6,44.8,4.9,-7.9
Nc1nc(NCc2ccco2)nc(NC2CCCCC2)c1[N+](=O)[O-],-78.7,3.1,-72.0*,1.6,nt
COc1ccc(S(=O)(=O)N2CCCCCC2)cc1C(=O)OCC(=O)NC(C)(C)C,-75.4,2.8,-67.5*,-0.9,-15.6
COCCCn1c(SCC(=O)OC2CCCCC2)nnc1-c1ccco1,3.5,-2.9,-0.1,0.1,-9.7
Cc1cccc(NC(=S)NCC23C=CC(O2)C2C(=O)N(c4ccc(Cl)cc4)C(=O)C23)c1 (stereo not drawn),98.0*,-3.5,68.5,-0.2,nt
O=c1cc(-c2ccc(F)cc2)[nH][nH]1,33.4,16.6*,19.7,-0.3,nt
C[C@H]1CN([C@@H](C)CO)C(=O)c2cccc(NS(=O)(=O)c3ccc(Cl)cc3)c2O[C@H]1CN(C)Cc1ccc(Cl)c(Cl)c1,nt,nt,nt,nt,4.0
COc1ccc(OC)c(NC(=O)CS(=O)(=O)c2ccccc2)c1,-7.3,2.6,2.8,-0.4,-2.6
Cc1ccc(Nc2nc(-c3sc(NC(=O)c4ccco4)nc3C)cs2)cc1,6.0,11.2,-0.1,0.7,-3.0
COc1ccc(/C=N/NC(=O)c2cnccn2)cc1O,5.6,-2.2,4.1,1.6,-27.9
O=C1c2cccc3cccc(c23)C(=O)N1OS(=O)(=O)c1ccccc1,118.2*,1.4,87.0,0.8,-7.2
COc1ccc(/C=N/NC(=O)c2cccnc2)c(C(=O)O)c1OC,72.6*,-0.9,29.2,-0.1,1.7
Cc1cc(C)cc(SCc2noc(C(=O)NCc3ccccc3)c2C(=O)NCc2ccccc2)c1,-67.5,nt,-60.0*,-0.4,-4.7
COc1cccc(S(=O)(=O)N(C)C[C@@H]2Oc3cc(C4=CCCC4)ccc3S(=O)(=O)N([C@@H](C)CO)C[C@H]2C)c1,nt,nt,nt,nt,26.0
NC(=O)C(C(=O)/C=C/c1ccc(Cl)cc1)=C1SCCS1,210.1*,-3.2,120.3,5.4,-38.2
CCOCCCNC(=O)c1cc(C)nn1-c1ccccc1,-78.3,-5.7,-72.1*,0.2,-28.5
COc1ccccc1Nc1nc(-c2sc(NC(=O)C(C)(C)C)nc2C)cs1,5.3,1.6,0.9,1.0,nt
CC(C)c1ccc(NC2(C#N)C(=O)Nc3ccccc32)cc1 (stereo not drawn),-67.1,-3.7,-60.9*,-1.9,1.9
O=C(CCN1CCCCC1)NCC[C@H]1CC[C@H](NC(=O)Cc2cccnc2)[C@H](CO)O1,nt,nt,nt,nt,-29.0

# Assay outcomes as filed in PubChem.
